This is part of a sample that, as a whole, favours compounds with a hit. Of some 83,000 tested, about 20% had one in any assay.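 Activity criterion: percent growth below 10, measured after cells in 96-well plates were exposed to a single compound concentration for 48 hours.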 Unmarked numbers belong to inactive results. The source made the active and inactive calls.
System: SR leukemia
Assay: NCI-60 one-dose screen, 48 h (100 = growth as untreated, 0 = no growth, -100 = all killed)
Settings: 10 µM unless noted
Description: Growth inhibition of the SR human tumor cell line is measured as a screen for anti-cancer activity. Cells are grown in 96 well plates and exposed to the test compound for 48 hours. Compounds are tested at a single concentration, which is 10^-5 M for most compounds. The reported endpoint is percent growth (GI% or GIPRCNT), where numbers from 0 - 100% represent growth inhibition, and numbers from -100% - 0 represent cell death. For example, a value of 40 represents 60% growth inhibition. A value of 0 means no net growth occurred over the course of the experiment. A value of -40 indicates 40% of cells at the beginning of the experiment died by the end of the experiment. A value of -100 means all cells are dead at the end of the experiment.
NCI-60 Human Tumor Cell Lines Screen was performed using the standard one-dose NCI protocol, which is described in more detail at https://dtp.cancer.gov/discovery_development/nci-60/default.htm.
Compounds with GIPRCNT values below 10 were considered active. Activity score was based on GIPRCNT using the following formula: […]
Score is 0 for GIPRCNT values of 100 or above, 50 for GIPRCNT values of 0, and 100 for GIPRCNT values of -100.

SMILES	growth
CC1=C2[C@@H](CC1)[C@]1(C)O[C@@](C3CCCCC3)(C[C@H]1OC(=O)CO)[C@H]2OC(=O)/C=C/c1ccccc1	52.1%
Cc1ccc(C(=O)c2ccc(CC(=O)NN3C(=O)c4ccccc4C3=O)n2C)cc1	110%
CC(=O)Oc1ccc(OC(C)=O)c2ccccc12	56.8%
COc1cc2nc3sc(C(=O)Nc4ccc(C(=O)OC(C)C)cc4)c(C(=O)Nc4ccc(Cl)cc4C)n3c(=O)c2cc1OC	19.5%
COc1ccc(-c2nc(-c3cn(C)c4ncccc34)cs2)cc1	12.2% [100 µM]
N#C/C(=C\c1ccc([N+](=O)[O-])cc1)n1nnc2cc(F)c(F)cc21	-0.476% (active)
CCN(CC)Cc1cc(Nc2ccnc3cc(Cl)ccc23)ccc1O	82.7%
Cn1c(=O)c2[nH]c(SCC(=O)Nc3ccc(C(=O)/C=C/c4ccccc4Cl)cc3)nc2n(C)c1=O	78.1%
CCN(CC)c1ccc(/C=N/NC(=O)Cc2ccc(Nc3ccnc(C(F)(F)F)c3)cc2)c(O)c1	19.7%
O=P(O)(O)OCC1OC(n2cnc3c(NCc4ccco4)ncnc32)C(O)C1O (stereo not given)	27.1%
Cc1nc2c(=O)nc3s/c(=C\c4ccco4)c(=O)n3c2nc1C	94.2%
O=C(Nc1ccccc1[N+](=O)[O-])c1ccc(Cl)c(Cl)c1	92.3%
O=C(c1c[nH]c2ccccc12)c1n[nH]c(=S)n1-c1cccc(Br)c1	76.8%
CC1C(/C=N/NC(N)=S)C(C#N)(C#N)C1(C#N)C#N (stereo not given)	85.6%
O=C(NNc1cnccn1)c1nc2cc(F)ccc2n2cccc12	3.73% (active)
COc1ccc(-c2ccc(-c3ccc(C(=N)N)nc3)s2)cc1Cl	-7.17% (active)
Cc1cccc[n+]1C1c2ccccc2-c2ccccc21	102%
COc1ccc(CNc2c3ccccc3nc3ccccc23)c(OC)c1	18.1%
CCOC(=O)c1ccccc1-c1c2ccc(=[N+](C)C)cc-2oc2cc(N(C)C)ccc12	21.9%
Cc1ncc(C(=O)Nc2ccc(CN3CCN(C)CC3)c(C(F)(F)F)c2)cc1C#Cc1cnc(N)c2ncccc12	-33.9% (active)

SMILES	growth
C=CCN1C(=O)c2cccc3c(N4CCOCC4)ccc(c23)C1=O	-9.38% (active)
O=C(N/N=C\c1cccc([N+](=O)[O-])c1)N/N=C/c1cccc([N+](=O)[O-])c1	109%
Cc1[nH]c(C2CC(c3ccc(C(F)(F)F)c(F)c3)=NN2c2ccccc2)c(C)c1C(=O)NCC(F)(F)F (stereo not given)	81.6%
Nc1[nH]n2cc(-c3ccc(F)cc3)nc2c1N=Nc1ccc(S(N)(=O)=O)cc1	66.5%
CCS/C(Nc1ccccc1)=C(\C#N)C(=O)Nc1ccc(OC)cc1	6.62% (active)
Cc1nc2cc(O)c(O)cc2cc1Oc1ccc(NC(=O)Nc2ccc(Cl)c(Cl)c2)cc1	8.95% (active)
COc1ccc2c(c1)CCc1[nH]nc(-c3cc(OC)c(OC)c(OC)c3)c1-2	-26.2% (active)
CC[C@]12C=CCN3CC[C@@]4(c5ccc(OC)cc5N(C)[C@H]4[C@@](O)(C(=O)OC)[C@@H]1OC(=O)CCC[P+](c1ccccc1)(c1ccccc1)c1ccccc1)[C@@H]32	9.57% (active)
O=C(O)/C=C/C(=O)Nc1cccc(Cn2nnc3cc(Cl)c(Cl)cc32)c1	93.8%
C=C(CNCCc1ccc(O)cc1)[C@@H]1CC[C@]2(CO)CC[C@]3(C)[C@H](CC[C@@H]4[C@@]5(C)CCC(=O)C(C)(C)[C@@H]5CC[C@]43C)[C@@H]12	-24.9% (active)
CCOC(=O)c1cc(C(=O)c2cc(OC)c(OC)c(OC)c2)n2ccccc12	23.9%
COc1ccc(C(=O)N2c3ccccc3Sc3ccccc32)c(C(F)(F)F)c1	16.3%
CCOC(=O)C(=Cc1ccc(-c2ccccc2)cc1)C(=O)OCC	4.01% (active)
CCNC(=O)Oc1ccc(/C(=C(/CC)Cc2ccccc2)c2ccc(OCCN3CCCC3)cc2)cc1	75.5%
Nc1nc(N)c2c(n1)NC(c1ccc(Cl)cc1)C1CCc3ccccc3C1=N2 (stereo not given)	33.1%
COc1cccc(CNc2c3ccccc3nc3ccccc23)c1	8.36% (active)
COc1ccc(Cn2cc(C(=O)N=Nc3c(O)[nH]c4c(C)cccc34)nn2)cc1	76.6%
COc1cccc(/C=C/C(=O)c2cccc(Nc3nc(Nc4ccccc4)nc(Nc4ccccc4)n3)c2)c1	42.4%
CCCCNC(=O)Oc1ccc(/C(=C(/C)Cc2ccc(OC)cc2)c2ccc(OCCN3CCCCCC3)cc2)cc1	-44.2% (active)
C#CCn1cnc2cnc(Nc3cccc(NC(=O)C=C)c3)nc21	4.73% [6.25 µM] (active)

From PubChem BioAssay (NCI)
